High-throughput results as filed in PubChem BioAssay.
FBPA Giardia inh: inhibitors of Giardia lamblia fructose-1,6-bisphosphate aldolase; purified Giardia FBPA; Potency, µM (titrated, usually from 59.6 µM), without a hit: top-dose activity, negative = inhibition, hits mostly inhibitors; hit rate 0.71% among 290,000; AID 2451; further: potency means the concentration at half of the fitted maximal effect; nearly all actives have a fitted effect of over 55% in size
Target sequence (A8B2U2 whole entry, looked up): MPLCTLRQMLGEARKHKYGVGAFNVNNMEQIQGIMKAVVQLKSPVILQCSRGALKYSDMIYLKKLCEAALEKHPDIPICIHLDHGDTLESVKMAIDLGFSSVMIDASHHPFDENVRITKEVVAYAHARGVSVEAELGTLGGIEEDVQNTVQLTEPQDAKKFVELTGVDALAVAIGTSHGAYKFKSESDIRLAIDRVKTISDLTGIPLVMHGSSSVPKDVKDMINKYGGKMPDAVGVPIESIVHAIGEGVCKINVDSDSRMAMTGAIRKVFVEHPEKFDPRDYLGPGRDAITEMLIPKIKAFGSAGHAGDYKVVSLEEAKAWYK
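40 nM FBPA preincubated 10 min at RT with compound (up to 57.5 uM final), then substrate plus GAPDH/TPI/NAD/arsenate coupling and diaphorase/resazurin added. Fluorescence read after 20 min at RT, 525/598 nm.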
HCMV antiviral: blocks human cytomegalovirus replication; HFF cells, HCMV-luciferase reporter, 72 h; active compounds read low; activity change, negative = inhibition, % at 57.5 µM; hit rate 4.5% among 410,000; in the data active means activity change below about -60%; inconclusive means no clear call, values can overlap the other calls; inactive means above about -39%
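Screen run at 2 compound doses on HFFs infected with reporter HCMV, MOI 1 PFU/cell. Luciferase activity from cell lysates at 72 h post infection gave inhibition relative to buffer-only and Salinomycin wells.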
Pf growth 96h: inhibits malaria parasite growth, 96 h | P. falciparum luciferase reporter growth, 96 h | Potency, µM (titrated, usually from 28.7 µM), without a hit: top-dose activity change, negative = inhibition, actives largely listed as inhibitors | hit rate 6.9% among 320,000 | AID 504834; further: potency means the concentration at half of the fitted maximal effect
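Two-generation exposure (96 h) targets delayed-death phenotype. Reporter parasites carrying integrated firefly luciferase, in red cells at 2% hematocrit and 0.05% parasitemia final, kept at 37 C, 5% CO2; luminescence loss indicates inhibition.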
Pf growth 48h: inhibits P. falciparum growth in the first generation, 48 h; hit rate 5.9% among 310,000; P. falciparum luciferase growth in erythrocytes, 48 h; Potency, µM (series often up to 28.7 µM), without a hit: at the top dose activity change, negative = inhibition, hits mostly inhibitors; AID 504832; further: potency means the concentration at half of the fitted maximal effect
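First compound was added to culture medium, then infected red cells at 0.1% parasitemia and 2% hematocrit (final). After incubation at 37 C under 5% CO2, luciferase detection reagent was dispensed and light output recorded.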
Sm TGR block: blocks Schistosoma mansoni thioredoxin glutathione reductase; Potency, µM (highest dose often 114 µM), for inactives: at the top dose activity change, negative = inhibition, actives largely listed as inhibitors; hit rate 3% among 360,000; purified TGR, DTNB reduction, TNB absorbance 405 nm; Q962Y6; further: potency means the concentration at half of the fitted maximal effect; nearly all actives have a fitted effect of over 60% in size
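Kinetic colorimetric format: TGR-catalysed, NADPH-driven DTNB reduction monitored via TNB absorbance. Enzyme dispensed at 20 nM; compound exposure 15 min at room temperature before reaction start.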
* = called active by the depositor; [ ] = dose if it differs, or a comment. This is a sample that favours compounds with a hit; in the whole collection about 14% have one here. Unless noted, the call rests on the fitted dose curve; in most records, active means well fitted curve in the direction sought with a large enough effect; inconclusive means small, poorly fitted or top-dose-only effect, or another doubt; inactive means no such curve, though single readings can be large; an effect the other way counts as inactive or inconclusive. On the % scale 0 is the no-effect control and ±100 the full control effect.

How did O=C(C[n+]1cc(-c2ccc(F)cc2)n2c1CCC2)Nc1nc(-c2ccccc2)cs1 do in these assays?
FBPA Giardia inh: 3.0%; HCMV antiviral: -8.1; Pf growth 96h: inconclusive; Pf growth 48h: inconclusive; Sm TGR block: -0.4%

What do the screens show for `CC(=O)NC(Cc1ccccc1)C(=O)NC(Cc1ccccc1)C(=O)O` (centres undefined)?
FBPA Giardia inh: -6.7%; HCMV antiviral: -32.5; Pf growth 96h: 61.3%; Pf growth 48h: -0.5%; Sm TGR block: inconclusive

How did CCc1ccc(S(=O)(=O)c2nnn3c2nc(NCCc2ccccc2)c2sccc23)cc1 do in these assays?
HCMV antiviral: -80.8*; Sm TGR block: 9.0%

How did O=S(=O)(c1ccccc1)N1CCC2(CCCN(Cc3ccccc3)C2)CC1 do in these assays?
FBPA Giardia inh: -0.8%

How did CSc1sc(C(=O)O)c2c1C(=O)CC(C)(C)C2 do in these assays?
HCMV antiviral: 14.3

How did COc1ccc(Cn2nnnc2C(c2ccccc2OC)N2CCC(C(N)=O)CC2)cc1 (centres undefined) do in these assays?
FBPA Giardia inh: -0.7%; HCMV antiviral: 13.0; Pf growth 96h: inconclusive; Pf growth 48h: -5.8%; Sm TGR block: 3.0%

What do the screens show for `COc1ccccc1C(CCN(Cc1cccs1)C(C)=O)c1ccco1` (centres undefined)?
FBPA Giardia inh: 0.0%; HCMV antiviral: 9.4; Pf growth 96h: 13.1µM*; Pf growth 48h: 7.38µM*; Sm TGR block: 12.6µM*

What do the screens show for `COc1ccc(C(NC(=O)/C=C/c2ccco2)c2ccc(OC)cc2)cc1`?
FBPA Giardia inh: -4.3%; HCMV antiviral: -3.5; Pf growth 96h: 2.33µM*; Pf growth 48h: 10.4µM*; Sm TGR block: 10µM*

How did Cc1onc(-c2ccccc2)c1C(=O)N1CCN(Cc2ccccc2)CC1 do in these assays?
HCMV antiviral: 9.8; Pf growth 96h: 7.2%; Pf growth 48h: 6.3%; Sm TGR block: -27.3%

How did Cn1cnc([N+](=O)[O-])c1Sc1ccc(Br)cc1 do in these assays?
FBPA Giardia inh: 1.7%; HCMV antiviral: 9.0; Pf growth 96h: inconclusive; Pf growth 48h: inconclusive; Sm TGR block: 22.4µM*

Results for CCCCNc1cc(NC(C)=O)cc2cc(OC)c(OC)cc12 ?
FBPA Giardia inh: inconclusive; HCMV antiviral: 29.5; Pf growth 96h: -0.6%; Pf growth 48h: inconclusive; Sm TGR block: inconclusive

What do the screens show for `Clc1ccc2c(N/N=C/c3cccc(Br)c3)ccnc2c1`?
FBPA Giardia inh: -1.0%; HCMV antiviral: inconclusive; Pf growth 96h: 0.329µM*; Pf growth 48h: 0.586µM*; Sm TGR block: -19.5%

How did Cc1ccc(Cl)cc1NC(=S)N/N=C/c1cccc2ccccc12 do in these assays?
FBPA Giardia inh: 4.2%; HCMV antiviral: -35.1; Pf growth 96h: inconclusive; Pf growth 48h: 2.08µM*; Sm TGR block: 22.8%

Results for CCOc1ccc(N2C(=O)/C(=C/c3ccc(C)o3)C(=O)NC2=S)cc1 ?
FBPA Giardia inh: inconclusive; HCMV antiviral: 1.7; Pf growth 96h: 160.6%; Pf growth 48h: -1.6%; Sm TGR block: 1.41µM*

What do the screens show for `COCCNC(=O)C1(C)CCN(C(=O)c2ccc3ccccc3n2)C1` (centres undefined)?
HCMV antiviral: -12.8

Results for COC1CC2C=C(C)C=CC=CC(=O)NC(c3ccccc3)CC=CCCC(O)CC(=O)C2=C1O (centres undefined) ?
HCMV antiviral: -100.3*

What do the screens show for `O=C(COC(=O)/C=C/c1ccco1)NCc1ccccc1`?
FBPA Giardia inh: 1.1%; HCMV antiviral: 1.2; Pf growth 96h: 20.6%; Pf growth 48h: 11.6%; Sm TGR block: -1.4%

What do the screens show for `COc1ccc(NC(=O)C2Cc3c(-c4ccccc4Oc4ccccc4)ccnc3O2)cn1` (centres undefined)?
HCMV antiviral: -29.3

How did CC(C)(C)c1ccc(NC(=O)CSc2n[nH]c(=O)n2-c2cccnc2)cc1 do in these assays?
HCMV antiviral: 20.8; Pf growth 96h: 2.2%; Pf growth 48h: -4.2%; Sm TGR block: 3.8%

How did CC(=O)NC(C)C(=O)OCC(=O)c1ccc(-c2ccccc2)cc1 (centres undefined) do in these assays?
FBPA Giardia inh: 2.9%; HCMV antiviral: 65.8; Pf growth 96h: 35.1%; Pf growth 48h: 23.6%; Sm TGR block: 10.9%

Results for O=c1[nH]c(C2CCN(S(=O)(=O)c3ccc(S(=O)(=O)NC4CC4)cc3)CC2)nc2c1nnn2Cc1ccccc1 ?
HCMV antiviral: inconclusive; Pf growth 96h: 8.4%; Pf growth 48h: 3.7µM*; Sm TGR block: 1.8%

What do the screens show for `CC(=O)c1c(C)[nH]c(C(=O)Nc2ccc(S(=O)(=O)N(C)C)cc2)c1C`?
FBPA Giardia inh: -1.6%; HCMV antiviral: 28.9; Pf growth 96h: 13.1µM*; Pf growth 48h: inconclusive; Sm TGR block: 4.3%

Results for Cc1cc(OCCCSc2nc(-c3ccc(C(C)(C)C)cc3)nc3cc(=O)[nH]n23)ccc1Cl ?
HCMV antiviral: -63.6*; Sm TGR block: -19.2%

What do the screens show for `CCN(CC)C(=O)CSc1nc2sc3c(c2c(=O)n1CCCOC)CCC3`?
FBPA Giardia inh: 8.3%; HCMV antiviral: -76.1*; Pf growth 96h: -0.1%; Pf growth 48h: inconclusive; Sm TGR block: -26.5%

Results for O=C(Nc1ccccc1F)C1CCCN1S(=O)(=O)c1ccc(Cl)cc1 (centres undefined) ?
HCMV antiviral: inconclusive; Pf growth 96h: -22.7%; Pf growth 48h: inconclusive; Sm TGR block: -21.8%

Results for O=C(Nc1ccccc1)C1CC(=O)N(C2CCCCC2)C1 (centres undefined) ?
FBPA Giardia inh: 6.2%; HCMV antiviral: 16.7; Pf growth 96h: 15.3%; Pf growth 48h: 13.8%; Sm TGR block: -0.6%

Results for CC(C)C[C@H]1CN([C@@H](CC(C)C)CN2CCCC2CN2C(=S)NC[C@@H]2Cc2ccc(O)cc2)C(=S)N1CC1CCCCCC1 (some centres undefined) ?
HCMV antiviral: -69.7*

How did Cc1noc(C)c1COC(=O)c1ccc(S(=O)(=O)NCc2ccco2)cc1 do in these assays?
FBPA Giardia inh: 6.3%; HCMV antiviral: 5.8; Pf growth 96h: inconclusive; Pf growth 48h: -3.1%; Sm TGR block: 39.8µM*

How did Cc1ccc(-n2nc(C)c(NC(=O)CCl)c2C)cc1C do in these assays?
FBPA Giardia inh: 4.2%; HCMV antiviral: -102.9*; Pf growth 96h: -0.8%; Pf growth 48h: 4.15µM*; Sm TGR block: 22.4µM*

What do the screens show for `N#CCCn1cc(/C=N/NC(N)=S)c(-c2ccc(-c3ccccc3)cc2)n1`?
FBPA Giardia inh: -5.4%; HCMV antiviral: -40.0; Pf growth 96h: inconclusive; Pf growth 48h: inconclusive; Sm TGR block: 0.5%

How did COC(=O)C1CCN(C(=O)COC(=O)c2cccc(NS(=O)(=O)c3ccccc3)c2)CC1 do in these assays?
HCMV antiviral: -17.3; Pf growth 96h: -12.7%; Pf growth 48h: inconclusive; Sm TGR block: -12.0%
